Source: paper PMC4336329 (PLoS ONE, 2015)
Hit rate of the full screen: of about 310,000 compounds, about 14,000 (4.5%) showed an effect of 50% or more. Effects have a minus sign here. This is one part of a sample in which strong results are shown more often than they occur.

What follows are compounds tested against human ether-à-go-go-related gene (hERG) potassium channel (human, UniProt Q12809) (assay: primary screen, population patch clamp on CHO cells stably expressing hERG; higher = less effect of the substance).
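Also: peak tail current of the secondary pulse compared with the same well before compound.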

Chain of human ether-à-go-go-related gene (hERG) potassium channel (Q12809 whole entry, looked up): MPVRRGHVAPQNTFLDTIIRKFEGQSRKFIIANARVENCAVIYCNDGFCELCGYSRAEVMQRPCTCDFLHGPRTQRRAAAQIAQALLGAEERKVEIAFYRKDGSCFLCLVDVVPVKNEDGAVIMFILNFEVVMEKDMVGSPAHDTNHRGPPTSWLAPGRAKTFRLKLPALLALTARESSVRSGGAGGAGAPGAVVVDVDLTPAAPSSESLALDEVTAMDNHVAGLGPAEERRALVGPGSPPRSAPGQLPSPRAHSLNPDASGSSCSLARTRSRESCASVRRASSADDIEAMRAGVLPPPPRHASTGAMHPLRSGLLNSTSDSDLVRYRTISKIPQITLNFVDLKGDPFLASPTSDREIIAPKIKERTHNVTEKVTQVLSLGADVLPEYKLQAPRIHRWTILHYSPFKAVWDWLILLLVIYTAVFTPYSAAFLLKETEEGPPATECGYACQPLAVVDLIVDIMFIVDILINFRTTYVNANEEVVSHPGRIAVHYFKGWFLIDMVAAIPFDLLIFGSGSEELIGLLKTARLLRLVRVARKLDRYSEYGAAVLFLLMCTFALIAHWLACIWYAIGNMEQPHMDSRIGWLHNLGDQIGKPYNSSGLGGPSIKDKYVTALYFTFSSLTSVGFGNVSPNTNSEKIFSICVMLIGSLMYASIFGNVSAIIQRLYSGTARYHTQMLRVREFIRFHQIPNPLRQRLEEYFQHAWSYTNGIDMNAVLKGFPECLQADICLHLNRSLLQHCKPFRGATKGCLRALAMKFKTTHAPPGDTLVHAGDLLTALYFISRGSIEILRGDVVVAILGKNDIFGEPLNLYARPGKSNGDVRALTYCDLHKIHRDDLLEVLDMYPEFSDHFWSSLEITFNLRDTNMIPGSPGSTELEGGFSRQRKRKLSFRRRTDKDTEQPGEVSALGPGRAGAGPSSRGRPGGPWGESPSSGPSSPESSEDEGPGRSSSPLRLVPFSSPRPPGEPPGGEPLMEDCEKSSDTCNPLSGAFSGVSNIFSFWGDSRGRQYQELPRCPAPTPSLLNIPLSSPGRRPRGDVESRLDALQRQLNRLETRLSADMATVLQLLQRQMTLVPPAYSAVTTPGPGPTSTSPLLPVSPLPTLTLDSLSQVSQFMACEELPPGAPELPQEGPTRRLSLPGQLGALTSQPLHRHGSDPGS

SMILES | hERG current change (%, negative = inhibition) at 10uM
Oc1cccc(C2c3[nH]c4ccccc4c3CCN2Cc2cnn(-c3ccccc3)c2)c1 (stereo not shown) | -35.3%
COc1ccccc1C(c1nnnn1Cc1ccccc1)N1CCN(c2nc3ccccc3s2)CC1.Cl (stereo not shown) | 23.1%
S=C(NC1CCCCC1)N(CCc1nc2ccccc2[nH]1)C1CCCC1 | 4.83%
COc1cc(/C=N/N=C(N)N)ccc1OCc1ccc(Cl)cc1 | -50.5%
C/C(CC(=O)NC(C)(C)C)=N\NC(N)=S | 20%
CCOC(=O)N1CCN(C(=O)CSc2nc(-c3cccc(C)c3)ns2)CC1 | -38.8%
CC(c1ccccc1)N1CCC(CNC(=S)Nc2cccc(Cl)c2)C1 (stereo not shown) | -29.2%
Cc1cccc(OS(=O)(=O)NC(=O)OCC2CCCN3CCCCC23)c1 (stereo not shown) | 15.1%
C/C(=N\Nc1ccccn1)c1ccc(OC(F)F)cc1 | -71.3%
CN1CCN(C(=O)/C(=C/c2ccccc2F)NC(=O)c2ccccc2)CC1 | -29.2%
C/C(=N\NC(=O)c1ccc(C)cc1)c1c(C)[nH]n(-c2ccccc2)c1=O | 14.2%
Cc1ccc(/C=N/NC(=O)CN2CCN(S(=O)(=O)c3ccc(Br)cc3)CC2)s1 | -58.9%
Cc1ccc(CNCc2ccccc2Cl)cc1.Cl | -7.02%
CN(CC(=O)Nc1ccncc1)S(=O)(=O)c1ccc(Cl)cc1 | -5.97%
CCC(C)(C(=O)NC1CCCCC1)N(C)C(=O)c1ccccn1 (stereo not shown) | 2.9%
CC1(C)CC(=O)C(C=Nc2cccnc2/N=C/C2=C(O)CC(C)(C)CC2=O)=C(O)C1 | 14%
COc1cccc(CN2CC(C(=O)NCCCc3ccc(C)cc3)CCC2=O)c1 (stereo not shown) | -28.4%
CCOC(=O)N1CCN(S(=O)(=O)c2ccc(OC)cc2)CC1 | -4.57%
CC(=O)Nc1ccc(Nc2nc(C)nc3c2oc2ccccc23)cc1 | 13.4%
N#Cc1ccc(CN2CCN(C(=O)CNS(=O)(=O)c3ccc4c(c3)OCCCO4)CC2)cc1 | -20.8%
C/C(=N\NC(=S)Nc1cc(S(=O)(=O)N2CCOCC2)ccc1Cl)c1ccc(N2CCOCC2)cc1 | 6.22%
O=[N+]([O-])c1ccc(N2CCNCC2)cc1NCc1ccco1 | -28.2%

SMILES | hERG current change (%, negative = inhibition) at 10uM
Cc1ccc2c(c1)NC(=O)C(CC(=O)NCc1ccc(F)cc1)O2 (stereo not shown) | -9.72%
CCN(CC)S(=O)(=O)c1ccc(C(=O)NC(C)(C)C)cc1 | 19.1%
O=C(Nc1ccccc1N1CCOCC1)C1CCCCN1S(=O)(=O)c1ccccc1 (stereo not shown) | -20.8%
Cc1ccc(CNC(=O)c2cccnc2Cl)cc1 | 9.97%
O=C(c1cc2nc(-c3ccccc3)cc(-c3ccccc3)n2n1)N1CCC2(CC1)OCCO2 | -49.4%
O=C(Nc1ccc2c(c1)OCCO2)C1CCN(C(=O)c2ccccc2)CC1 | 5.84%
O=C(N/N=C/c1ccc(Cl)c([N+](=O)[O-])c1)c1cc(-c2ccccc2)nc2ccccc12 | 17.1%
COc1cc(NS(=O)(=O)c2ccc(N/C=C(\C#N)c3nc4cc(Cl)ccc4o3)cc2)nc(OC)n1 | -7.44%
COc1ccc(-c2nnc3ccc(SCC(=O)NCc4ccco4)nn23)cc1OC | -28.3%
O=C1CCN(Cc2ccc([N+](=O)[O-])cc2)CCN1[C@H](CO)c1ccccc1 | -37.4%
O=C(O)/C=C/C(=O)Nc1ccc(Cl)cc1C(=O)c1ccccc1 | -7.6%
CCOc1ccccc1C(=O)NCCC(=O)O | 8.38%
CCCN1CCN(C(=O)C2CCN(c3nnc(C)c4c(C)n(-c5ccc(C)cc5)nc34)CC2)CC1 | -32.3%
CCOC(=O)/C(C#N)=C/c1ccc(OC(=O)c2ccccn2)cc1 | -5.99%
Br.O=C(CN1C2=NCCN2c2ccccc21)c1ccc2c(c1)OCO2 | -60.9%
O=S(=O)(CCSc1nc2ccccc2o1)c1nc2ccccc2s1 | -5.57%
CC(C)c1ccc(CCNC(=O)CCNC(=O)c2ccc(Br)cc2)cc1 | 5.74%
Cc1cccc(NC(=O)C2CCCN2/C=C/C(=O)C(F)(F)F)c1C (stereo not shown) | 4.61%
O=C(c1ccc2c(c1)OCO2)N(c1ccc(Cl)cc1)C1C=CS(=O)(=O)C1 (stereo not shown) | -16.8%
CC(Sc1nnc(-c2ccncc2)n1C)C(=O)NCC1CCCO1 (stereo not shown) | 4.42%
CCOc1ccc(S(=O)(=O)N2CCCCC2)cc1NC(=O)CC1OC(=O)c2ccccc21 (stereo not shown) | -31.3%
Cn1c(O)c(N=NC(=O)c2ccccc2O)c2ccccc21 | 13.6%

SMILES | hERG current change (%, negative = inhibition) at 10uM
Cc1nc2sc3c(c2c(=O)n1/N=C/c1ccco1)CCCC3 | 16.8%
CCOC(=O)C1=C(c2ccccc2)O/C(=C(/C(=O)OC)C(F)(F)F)S1 | -3.45%
Cc1ccc(C)c(C(=O)Nc2c(C(N)=O)oc3ccccc23)c1 | 5.52%
N=c1c(C(=O)NCCc2ccccc2)cc2c(=O)n3ccccc3nc2n1Cc1ccco1 | -77.9%
CN1CCC(=O)N([C@H](CN=[N+]=[N-])c2ccccc2)CC1 | 6.65%
O=C(NC1CCN(Cc2ccccc2)CC1)C1CCN(c2nnc(-n3cccc3)s2)CC1 | -59%
Cc1cc(OCCN2CCC(Cc3ccccc3)CC2)ccc1[N+](=O)[O-].O=C(O)C(=O)O | -79.1%
Cc1c(C(=O)Nc2ccccc2)cnn1-c1ccccc1 | -3.03%
CC(C)(C)NC(=O)c1cc(-c2ccccc2)n[nH]1 | 11.5%
COc1ccc(S(=O)(=O)Cc2ccc(C(=O)N3CCN(c4ccc(Cl)cc4)CC3)o2)cc1 | -55.5%
C=CCn1c(SCCCc2ccccc2)nc2c1c(=O)[nH]c(=O)n2C | -26.1%
O=C1CC2(CCN(C(=O)c3ccccc3Br)CC2)Oc2ccccc21 | -76.9%
O=C(CN1CCN(C(=O)c2ccccc2)CC1)Nc1cc(S(=O)(=O)N2CCCC2)ccc1Cl | -32.8%
COc1cccc(NC(=O)N(CCCN2CCOCC2)C(C)c2cc3ccccc3o2)c1 (stereo not shown) | -62.5%
CCOc1ccc(C2=CSC3=NCCN23)cc1Cl | -22.8%
COc1cccc(OCc2cc(C(=O)NCCN3CCCCC3CO)no2)c1 (stereo not shown) | 2.5%
COc1cc(OC)c(C(=O)NC2CCCCCC2)cc1OC | -3.27%
Cc1cc(C)c(S(=O)(=O)NCc2cccnc2)c(C)c1 | -2.97%
CN1CCN(c2ccccc2NC(=O)c2ccc(OCc3ccccc3)cc2)CC1 | -41.9%
Nc1c(C(=O)NCCc2ccccc2)c2nc3ccccc3nc2n1CCN1CCOCC1 | -3.49%
CCCCNC(=O)c1cccc(S(=O)(=O)N2CC3(C)CC2CC(C)(C)C3)c1 (stereo not shown) | -26.7%
CN(C)CCn1c(=N)n(CC(O)c2ccc(Cl)c(Cl)c2)c2ccccc21.Cl (stereo not shown) | -66.1%

SMILES | hERG current change (%, negative = inhibition) at 10uM
CCOC(=O)N1CCN(c2ccc([N+](=O)[O-])cc2)CC1 | -59.4%
Cc1cc(NC(=O)c2cnn3cccnc23)n(-c2ccccc2)n1 | -61.8%
Cc1cc(C)n(-c2nc(C)nc3c2cnn3-c2ccccc2)n1 | 13%
Cc1cc(-c2csc3ncnc(N4CCN(C)CC4)c23)cc(C)c1C | -65.2%
COc1ccc(-c2cc3nc(C)c(CCC(=O)NCc4ccco4)c(C)n3n2)c(OC)c1 | -12.9%
OCCCNc1nccc(-c2cc(Nc3cccc(Cl)c3)ncn2)n1 | 9.69%
Cc1cccc(C(=O)N(C)c2nnc(-c3ccncc3)s2)c1 | 1.3%
CCCCC(=O)Nc1cc(N(C)C)nc2ccccc12 | -66.3%
Clc1ccc(Cn2c(-c3cccnc3Cl)nc3ccccc32)c(Cl)c1 | -22.1%
COc1cccc(C(=O)c2c[nH]c(C(=O)NCCCN(C)C)c2)c1 | -4.75%
CCOC(=O)C1=C(C)N=c2s/c(=C/c3cccc([N+](=O)[O-])c3O)c(=O)n2C1c1ccccc1 (stereo not shown) | -20.4%
COc1ccccc1NS(=O)(=O)/C=C/c1ccccc1 | -16.8%
CCOc1ccccc1CN1CCN(C/C=C/c2ccc(OC)cc2)CC1CCO (stereo not shown) | -65%
COc1ccc(CN(C)CC(O)COC(c2ccc(OC)cc2)c2ccc(OC)cc2)cc1 (stereo not shown) | -77.2%
O=C(NC1CCN(Cc2ccccc2)CC1)C1CCCN(c2nnc(-n3cccc3)s2)C1 (stereo not shown) | -69.8%
C=CCOc1ccc(CN(C)c2ccc(S(=O)(=O)N3CCN(C)CC3)cc2[N+](=O)[O-])cc1 | 6.82%
CN(C)C(CNC(=O)c1cccc(C(F)(F)F)c1)c1ccco1 (stereo not shown) | -11.8%
Cc1cc(Br)ccc1OCCCCN1CCC(C)CC1.O=C(O)C(=O)O | -67.9%
O=C(CCC(=O)N1CCSc2ccccc21)NCCc1ccccc1 | -30.5%
